Laboratory results published in PubChem BioAssay.

target: Voltage-gated potassium channel subunit beta-2 (Rattus norvegicus) (UniProt P62483); test: KvBeta positive modulators, primary screen, biochemical, NADPH fluorescence (AID 623); details: Recombinant KvBeta, NADPH fluorescence decrease slope, 10 min; at 10 µM; hits give low values;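 note: fluorescence intensity change per second fitted from 20 to 320 s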
Sequence (P62483 whole entry, looked up): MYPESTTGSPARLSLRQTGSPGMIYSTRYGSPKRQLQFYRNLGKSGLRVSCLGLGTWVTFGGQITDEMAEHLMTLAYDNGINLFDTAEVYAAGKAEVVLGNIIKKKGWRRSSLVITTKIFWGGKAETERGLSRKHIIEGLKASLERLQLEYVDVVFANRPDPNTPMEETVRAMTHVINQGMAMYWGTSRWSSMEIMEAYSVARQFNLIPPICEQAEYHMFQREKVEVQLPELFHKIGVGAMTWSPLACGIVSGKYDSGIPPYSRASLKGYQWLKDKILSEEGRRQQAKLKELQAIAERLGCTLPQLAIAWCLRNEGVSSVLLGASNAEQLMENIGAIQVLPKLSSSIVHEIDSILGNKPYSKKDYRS

NADPH fluorescence slope, inactive:
CCOC(=O)N1CCN(C(=O)CN(Cc2ccccc2)S(=O)(=O)c2ccc(OC)c(C)c2)CC1 1e-05, COC(=O)c1ccc(COC(=O)c2c(C)nn(Cc3ccccc3Cl)c2Cl)o1 1.7e-05, O=C(Nc1cccnc1)c1cc2c(ccc3ccccc32)o1 -4.5e-05, Clc1ccc(OCc2nnc(SCCN3CCCCC3)n2Cc2ccco2)cc1 -1.2e-05, O=C(/C=C/N1CCOCC1)c1ccc(-c2ccccc2)cc1 -4.3e-05, COc1cccc(N2C(=O)N(c3ccccc3Cl)C3CS(=O)(=O)CC32)c1 (stereo not given) -1.8e-05, O=C(NCc1cccs1)c1cc2c(s1)CS(=O)(=O)C2 -4.2e-06, CC(C)CC(c1nnnn1C(C)(C)C)N1CCN(C2CCCC2)CC1 (stereo not given) -6.5e-05, Cc1cc(C(=O)COC(=O)CCc2nc3ccccc3s2)c(C)n1C -3.3e-05, Cc1cc(C)n2nc(SCC(=O)N(C)Cc3ccccc3)nc2n1 -6.2e-06, CCCCCCC(c1c(C)n(C)n(-c2ccccc2)c1=O)c1c(C)n(C)n(-c2ccccc2)c1=O -5e-05, c1ccc2c(-c3nc(-c4ccncc4)no3)cccc2c1 -3.1e-05, CNC(=O)c1ccc2nc(NC(C)=O)sc2c1 -6.5e-05, O=C(c1ccccc1)c1ccc(N2CCNCC2)cc1 5.3e-06, N#Cc1c(-c2ccc3c(c2)OCO3)csc1N -4.4e-05, Cc1ccc(Cn2c(SCC(N)=O)nc3c2c(=O)n(C)c(=O)n3C)cc1 1e-05, C#CCOC(=O)C1C2C=CC(C2)C1C(=O)O (stereo not given) -6.5e-05, Cc1nc2ncnn2c(N2CCC(C(=O)NCC3CCCO3)CC2)c1Cc1ccccc1 (stereo not given) -2.8e-05, CCC(=O)Nc1nn(C)c2nc3c(C)cccc3cc12 -6.4e-06, Cc1cc(NC(=O)C(C)(C)C)no1 -1.1e-05, CCN(CC(=O)Nc1ccc2c(c1)CCC2)Cc1nc2ccccc2c(=O)[nH]1 -3.6e-05, Cc1ccc(S(=O)(=O)NCC(=O)OCC(=O)Nc2ncc(Cl)cc2Cl)cc1 -4.6e-05, O=C(CN1C(=O)c2ccccc2C1=O)Nc1ccc(S(=O)(=O)NCC2CCCO2)cc1 (stereo not given) -2.5e-05, Cc1cc(C)nc(SCc2nnc(SCC(=O)Nc3ncc(C)s3)n2Cc2ccco2)n1 -6.9e-05, COc1ccc(C(C)NC(=O)c2ccoc2C)cc1OC (stereo not given) -2.1e-05, Cc1nc(C)n(C(C)CC(=O)O)n1 (stereo not given) -4.4e-05, Cc1cccc(N(CC(=O)N2CCCC2)S(=O)(=O)c2ccccc2)c1C -4.5e-05, CCC1(C)Cc2c(sc3nc(SCC(=O)O)[nH]c(=O)c23)CO1 (stereo not given) -1.8e-05, Cc1cc(NC(=O)CSc2nc(C3CC3)nc3sc4c(c23)CCC(C)C4)no1 (stereo not given) -5.2e-05, CCN(CC)C(c1ccc(C)cc1)c1nnnn1C1CCCCC1 (stereo not given) -6.9e-05, COc1ccc(NC(=O)CSc2nc(C)cc(C(F)(F)F)n2)cc1 -2.1e-05, CC1CN(C(=O)CSc2ncnc3sccc23)CC(C)O1 (stereo not given) -2.6e-05, CC1CCCC(C)N1CCNC(=O)C1CCN(S(=O)(=O)N2CCCCC2)CC1 (stereo not given) 1.9e-05, COc1ccc(C(=O)Nc2ccc(Cl)c(Cl)c2)c(OC)n1 -6.9e-05, CC(C)(C)c1ccc(C(=O)N2CCC(C(=O)NCc3ccncc3)CC2)cc1 -4.7e-05, CCc1nnc(NC(=O)CSc2nc(-c3ccc(OC)cc3)ns2)s1 3.8e-06, COC(=O)c1ccc(NC(=O)C2C3CCC(C3)C2C(=O)O)cc1 (stereo not given) -1.7e-05, c1ccc(-c2nc3cnccn3c2Nc2ccc3c(c2)OCCO3)cc1 -6.7e-06, CCOCC(O)CS(=O)Cc1ccccc1 (stereo not given) -6.9e-05, Cc1ccc(OCC(O)Cn2c(NCCc3ccccc3)nc3c2c(=O)[nH]c(=O)n3C)cc1 (stereo not given) 5.3e-06
